Measured values as given in PubChem BioAssay AID1159580 (chemical genetic matrix, 2015).
“And” between values parts separate entries of the source, which are not always exact repeats. Equal entries are not always repeated. The whole screen tested about 5,500 compounds, of which about 2,000 (36%) were called active. Not shown: some 18% with an inconclusive outcome. Rule as the data show it: active = normalized growth mostly below about 0.91 (no sharp cut-off); inconclusive = no clear call, values can overlap the other calls; inactive = mostly above about 0.92. The list shows a part of the results.

Assay: chemical genetic growth profiling, strain panel (AID 1159580);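 also: tested at 20 µM; growth read once vehicle control cultures reached saturation at 30 °C; 1 = growth at the plate median or of vehicle wells; lower values mean less growth of the strain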
Settings: S. cerevisiae deletion strains, growth OD

Measured: normalized growth

Oc1cc2c(cc1O)C1c3ccc(O)c(O)c3OCC1(O)C2 (centres undefined)
inactive: locus YAL021C, strain ccr4, hits give low values 1 | locus YAL030W, strain snc1, hits give low values 1.01 | locus YBL061C, strain skt5, hits give low values 0.993 | locus YBR009C, strain hhf1, hits give low values 1 | locus YBR021W, strain FUR4, hits give low values 1.01 | locus YBR023C, strain chs3, hits give low values 0.995 | locus YBR171W, strain sec66, hits give low values 1.01 | locus YBR229C, strain ROT2, hits give low values 1 | locus YBR231C, strain swc5, hits give low values 0.956 | locus YBR279W, strain paf1, hits give low values 0.984 | locus YCL011C, strain gbp2, hits give low values 1.01 | locus YCL016C, strain dcc1, hits give low values 1 | locus YCL029C, strain bik1, hits give low values 0.997 | locus YCL069W, strain vba3, hits give low values 1.02 | locus YCR088W, strain abp1, hits give low values 1.02 | locus YDL005C, strain med2, hits give low values 1 | locus YDL035C, strain GPR1, hits give low values 0.973 | locus YDL040C, strain nat1, hits give low values 1.04 | locus YDL074C, strain BRE1, hits give low values 0.852 | locus YDL101C, strain DUN1, hits give low values 0.908 | locus YDL185W, strain tfp1, hits give low values 0.961 | locus YDL192W, strain arf1, hits give low values 0.997 | locus YDR001C, strain nth1, hits give low values 1.02 | locus YDR069C, strain doa4, hits give low values 0.936 | locus YDR101C, strain arx1, hits give low values 1.07 | locus YDR137W, strain rgp1, hits give low values 1.05 | locus YDR159W, strain sac3, hits give low values 1.03 | locus YDR195W, strain ref2 1.02 | locus YDR297W, strain sur2, hits give low values 1.01 | locus YDR318W, strain mcm21, hits give low values 0.99 | locus YDR334W, strain swr1, hits give low values 0.991 | locus YDR335W, strain msn5, hits give low values 0.996 | locus YDR388W, hits give low values 0.998 | locus YDR392W, strain spt3, hits give low values 0.991 | locus YDR502C, strain sam2, hits give low values 1.01 | locus YEL003W, strain gim4, hits give low values 1.01 | locus YEL037C, strain rad23, hits give low values 1.02 | locus YEL061C, strain CIN8 (second series), hits give low values 1.02 | locus YEL061C, strain CIN8, hits give low values 0.964 | locus YER015W, strain faa2, hits give low values 0.983 | locus YER016W, strain bim1, hits give low values 1.02 | locus YER110C, hits give low values 0.999 | locus YER111C, strain swi4, hits give low values 0.961 | locus YER155C, strain BEM2 (second series), hits give low values 1.02 | locus YER155C, strain BEM2, hits give low values 1.02 | locus YER167W, strain BCK2, hits give low values 1.04 | locus YFR010W, strain ubp6, hits give low values 0.983 | locus YGL078C, strain dbp3, hits give low values 0.972 | locus YGL086W, strain mad1, hits give low values 0.966 | locus YGL173C, strain kem1, hits give low values 0.985 | locus YGL227W, strain vid30, hits give low values 1.01 | locus YGL240W, strain doc1, hits give low values 1.04 | locus YGL248W, strain PDE1, hits give low values 0.893 | locus YGL253W, strain hxk2, hits give low values 1.01 | locus YGR078C, strain PAC10, hits give low values 0.916 | locus YGR135W, strain pre9, hits give low values 0.946 | locus YGR252W, strain gcn5, hits give low values 0.992 | locus YHR013C, strain ard1, hits give low values 0.987 | locus YHR027C, strain rpn1, hits give low values 0.98 | locus YHR030C, strain SLT2, hits give low values 1 | locus YHR079C, strain IRE1 (second series), hits give low values 1.01 | locus YHR079C, strain IRE1, hits give low values 1.01 | locus YHR094C, strain hxt1, hits give low values 1.01 | locus YHR142W, strain chs7, hits give low values 0.99 | locus YHR200W, strain rpn10, hits give low values 0.976 | locus YIL066C, strain RNR3, hits give low values 0.939 | locus YIL073C, strain SPO22, hits give low values 0.683 | locus YIL125W, strain kgd1, hits give low values 1 | locus YIR030C, strain dcg1, hits give low values 1.01 | locus YJL092W, strain hpr5, hits give low values 1.02 | locus YJL095W, strain BCK1 (second series), hits give low values 1.01 | locus YJL095W, strain BCK1, hits give low values 0.811 and 0.994 | locus YJL115W, strain asf1, hits give low values 1 | locus YJL129C, strain trk1, hits give low values 1.07 | locus YJL134W, strain LCB3, hits give low values 0.992 | locus YJL154C, strain vps35, hits give low values 1.02 | locus YJL164C, strain tpk1, hits give low values 0.991 | locus YJL166W, strain qcr8, hits give low values 0.991 | locus YJL168C, strain set2, hits give low values 0.984 | locus YJR043C, strain POL32, hits give low values 0.95 | locus YJR066W, strain TOR1, hits give low values 0.913 | locus YKL009W, strain mrt4, hits give low values 1.06 | locus YKL068W, hits give low values 0.983 | locus YKL085W, strain MDH1 (second series), hits give low values 0.977 | locus YKL085W, strain MDH1, hits give low values 0.977 | locus YKL160W, strain elf1, hits give low values 0.983 | locus YKR001C, strain vps1, hits give low values 1.03 | locus YKR026C, strain gcn3, hits give low values 1.01 | locus YKR091W, strain srl3, hits give low values 1.02 | locus YLL001W, strain dnm1, hits give low values 1.01 | locus YLL026W, hits give low values 1.01 | locus YLL041C, strain sdh2, hits give low values 1.03 | locus YLR027C, strain aat2, hits give low values 0.984 | locus YLR039C, strain RIC1, hits give low values 0.916 | locus YLR058C, strain SHM2, hits give low values 0.916 | locus YLR102C, strain apc9, hits give low values 0.998 | locus YLR113W, strain HOG1, hits give low values 1.07 | locus YLR221C, strain rsa3, hits give low values 0.986 | locus YLR258W, strain gsy2, hits give low values 1.02 | locus YLR262C, strain YPT6 (second series), hits give low values 0.979 | locus YLR268W, strain sec22, hits give low values 1.04 | locus YLR320W, strain mms22, hits give low values 0.999 | locus YLR330W, strain CHS5, hits give low values 0.974 | locus YLR342W, strain FKS1, hits give low values 0.979 | locus YLR357W, strain rsc2, hits give low values 0.907 | locus YLR370C, strain arc18, hits give low values 0.987 | locus YLR371W, strain rom2, hits give low values 0.932 | locus YLR384C, strain iki3, hits give low values 1 | locus YLR418C, strain cdc73, hits give low values 0.963 | locus YML032C, strain rad52, hits give low values 1.07 | locus YML120C, strain ndi1, hits give low values 1.04 | locus YML124C, strain tub3, hits give low values 1.02 | locus YMR078C, strain ctf18, hits give low values 1.01 | locus YMR125W, strain sto1, hits give low values 1.05 | locus YMR129W, hits give low values 1.03 | locus YMR205C, strain PFK2, hits give low values 1.02 | locus YMR223W, strain ubp8, hits give low values 0.977 | locus YMR231W, strain pep5, hits give low values 0.995 | locus YMR307W, strain GAS1, hits give low values 0.784 | locus YNL067W, strain RPL9B, hits give low values 0.931 | locus YNL071W, strain lat1, hits give low values 1.01 | locus YNL153C, strain GIM3, hits give low values 0.908 | locus YNL183C, strain NPR1, hits give low values 0.907 | locus YNL209W, strain ssb2, hits give low values 0.958 | locus YNL233W, strain BNI4, hits give low values 0.911 | locus YNL248C, strain rpa49, hits give low values 0.995 | locus YNL250W, strain rad50, hits give low values 0.952 | locus YNL271C, strain bni1, hits give low values 0.988 | locus YNL298W, strain CLA4, hits give low values 0.991 | locus YNL307C, strain MCK1, hits give low values 0.996 | locus YNL322C, strain KRE1 (second series), hits give low values 1.01 | locus YNR049C, strain mso1, hits give low values 1.02 | locus YNR052C, strain pop2, hits give low values 0.954 | locus YOL006C, strain TOP1, hits give low values 0.585 | locus YOL012C, strain htz1 0.422 | locus YOL147C, strain pex11, hits give low values 1.01 | locus YOR001W, strain rrp6, hits give low values 0.991 | locus YOR061W, strain CKA2, hits give low values 0.945 | locus YOR069W, strain VPS5, hits give low values 0.953 | locus YOR070C, strain gyp1, hits give low values 0.965 | locus YOR080W, strain dia2, hits give low values 1.01 | locus YOR083W, strain WHI5, hits give low values 0.971 | locus YOR106W, strain vam3, hits give low values 0.985 | locus YOR136W, strain idh2, hits give low values 1.02 | locus YOR144C, strain elg1, hits give low values 1.01 | locus YOR184W, strain ser1, hits give low values 1.09 | locus YOR231W, strain MKK1, hits give low values 1.01 | locus YOR265W, strain rbl2, hits give low values 1 | locus YOR270C, strain vph1, hits give low values 1.05 | locus YOR290C, strain snf2, hits give low values 0.997 | locus YOR316C, strain cot1, hits give low values 0.996 | locus YPL051W, strain arl3, hits give low values 0.929 | locus YPL078C, strain atp4, hits give low values 1.02 | locus YPL106C, strain sse1, hits give low values 0.957 | locus YPL240C, strain hsp82, hits give low values 1.02 | locus YPL256C, strain CLN2, hits give low values 1.02 | locus YPR119W, strain clb2, hits give low values 1.01 | locus YPR141C, strain kar3, hits give low values 0.982 | locus YPR163C, strain tif3, hits give low values 1.01 | locus YPR167C, strain met16, hits give low values 1.01 | strain wtn01, hits give low values 1.02
active: locus YDL134C, strain PPH21, hits give low values 0.832 | locus YDR162C, strain NBP2, hits give low values 0.821 | locus YHR129C, strain ARP1, hits give low values 0.912 | locus YJL187C, strain SWE1 (second series), hits give low values 0.856 | locus YLR342W, strain FKS1 (second series), hits give low values 0.696 | locus YML016C, strain PPZ1, hits give low values 0.86 | locus YMR058W, strain fet3, hits give low values 0.784 | locus YNL322C, strain KRE1, hits give low values 0.902
